Reference: PubChem BioAssay (NCI)
The panel holds about 83,000 compounds, 20% with a hit somewhere; the sample as a whole holds those more often.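 Activity criterion: percent growth below 10, measured after cells in 96-well plates were exposed to a single compound concentration for 48 hours.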 Unmarked numbers belong to inactive results. Activity calls are given as the source filed them.

Assays:
Assay in all cases: NCI-60 one-dose screen, 48 h (100 = growth as untreated, 0 = no growth, -100 = all killed)
Details in all cases: 10 µM
HT29 colon = test system: HT29 colon
SNB-75 CNS = test system: SNB-75 CNS
SNB-19 CNS = test system: SNB-19 CNS
U251 CNS = test system: U251 CNS
PC-3 prostate = test system: PC-3 prostate
SK-MEL-5 melanoma = test system: SK-MEL-5 melanoma
UACC-62 melanoma = test system: UACC-62 melanoma
LOX IMVI melanoma = test system: LOX IMVI melanoma
SK-MEL-28 melanoma = test system: SK-MEL-28 melanoma
SK-MEL-2 melanoma = test system: SK-MEL-2 melanoma
EKVX NSCLC = test system: EKVX NSCLC
SN12C renal = test system: SN12C renal
UO-31 renal = test system: UO-31 renal
TK-10 renal = test system: TK-10 renal
ACHN renal = test system: ACHN renal
CAKI-1 renal = test system: CAKI-1 renal
A498 renal = test system: A498 renal
CCRF-CEM leukemia = test system: CCRF-CEM leukemia
MOLT-4 leukemia = test system: MOLT-4 leukemia
SR leukemia = test system: SR leukemia

Row | SMILES | growth (HT29 colon) | growth (SNB-75 CNS) | growth (SNB-19 CNS) [%] | growth (U251 CNS) | growth (PC-3 prostate) | growth (SK-MEL-5 melanoma) | growth (UACC-62 melanoma) | growth (LOX IMVI melanoma) | growth (SK-MEL-28 melanoma) | growth (SK-MEL-2 melanoma) | growth (EKVX NSCLC) [%] | growth (SN12C renal) | growth (UO-31 renal) | growth (TK-10 renal) | growth (ACHN renal) | growth (CAKI-1 renal) | growth (A498 renal) | growth (CCRF-CEM leukemia) | growth (MOLT-4 leukemia) | growth (SR leukemia)
1 | Cc1cccc(Cl)c1NC(=O)c1ccc2nc(NC(=O)NC3CCN(C)CC3)sc2c1 | 29.6% | 6.73% (active) | 102 | 80.5% | 69.7% | 71.6% | 106% | 79.7% | 108% | 126% | 90.9 | 73.8% | 84.1% | 83.8% | 102% | 100% | 104% | 83% | 77.9% | 86.7%
2 | CCN(CC)CCOc1nc2ccc(OC)cc2c2c1-c1ccc(OC)cc1C2=O | -61.4% (active) | -1.45% (active) | 33.5 | -87.9% (active) | -0.151% (active) | -36.1% (active) | 36% | -74.6% (active) | -12.6% (active) | 20.8% | 25.2 | 29.3% | -44.4% (active) | 8.74% (active) | -93% (active) | -4.67% (active) | 25.4% | 5.22% (active) | 3.68% (active) | -14.8% (active)
3 | COc1cc(CNc2ccccc2C(=O)N2CCN(C(=O)c3cc(-c4cc(OC)c(OC)c(OC)c4)n4nc(-c5ccccc5)cc4n3)CC2)cc(OC)c1OC | 12.9% | 33.5% | 64.1 | 35.2% | 26.9% | 16.5% | 27% | 35.7% | 53% | -0.722% (active) | 63.6 | 79.4% | 19.1% | 52.1% | 51.8% | 18.9% | -5.33% (active) | 58.8% | 68% | 8.84% (active)
4 | COc1ccc(-c2nc3sccn3c2-c2nc3c([nH]2)C(=O)c2ccccc2C3=O)cc1 | 96.2% | 81.7% | 96.4 | 87.1% | 73.7% | 89% | 82.2% | 90.7% | 89.6% | 101% | 83.1 | 86% | 71.3% | 111% | 86.4% | 84.7% | 49.7% | 79.9% | 76% | 76.6%
5 | CCCCCCCCN(CCCCCCCC)CCCCCCCCCN1CCCc2cc(OC)ccc21 | 84.8% | 84.5% | 98.3 | 90.7% | 85.2% | 109% | 86.8% | 88.6% | 101% | 101% | 81.5 | 82.7% | 80.4% | 117% | 96.5% | 99.3% | 96% | 85.8% | 85.8% | 77.5%
6 | O=C(Nc1nc2ccc(F)cc2s1)c1cc(-c2ccc(F)cc2)n2nc(-c3ccccc3)cc2n1 | 92.7% | 70.7% | 88 | 102% | 84.2% | 68.3% | 66.3% | 85.9% | 58.1% | 111% | 84.1 | 87.5% | 98.2% | 113% | 107% | 85.6% | 124% | 74.5% | 99.7% | 35%
7 | COC(=O)c1c(-c2ccccc2)csc1NC(=O)c1c(-c2ccccc2)noc1C | 7.12% (active) | 48.1% | 43.9 | 13.3% | 32.5% | 32% | 48.3% | -50% (active) | 47.9% | 61.2% | 58.7 | 44.8% | 26% | 55.9% | 31.5% | 6.32% (active) | 67.8% | 35% | 15.9% | -17.2% (active)
8 | CCCCCC(=O)c1ccc(OCCCN2CCN(C(=O)OCC)CC2)cc1 | 102% | 102% | 95.9 | 98.2% | 78.7% | 63.7% | 87% | 81.7% | 98.3% | 85.5% | 83.4 | 94.8% | 77.4% | 101% | 96.1% | 95.2% | 95.5% | 21.1% | 78.6% | 84.4%
9 | O=C(CC(C(=O)c1ccccc1)N1CCOCC1)c1ccccc1 (stereo not given) | 92.4% | 101% | 95.6 | 88% | 99.4% | 95.5% | 87.7% | 88.4% | 92.2% | 102% | 99.2 | 87.3% | 89.9% | 90.8% | 97.3% | 100% | 89.9% | 9.08% (active) | 45.7% | 28.5%
10 | COc1ccc(-c2ccc3cc(C(=O)Nc4ccc(O)c(C(=O)/C=C/c5cc(OC)c(OC)c(OC)c5)c4)ccc3c2)cc1 | 95.3% | 94% | 96.1 | 92.6% | 65.5% | 72.6% | 71.1% | 81.3% | 106% | 99.5% | 101 | 92.6% | 59.6% | 100% | 96.3% | 86.6% | 91.2% | 53.8% | 69.6% | 60.3%
11 | CCCN(CCC)CCC(O)c1cc2c(c3ccccc13)CCCC2 (stereo not given) | 52.3% | 75.7% | 90.5 | 83.5% | 80.9% | 94.7% | 81.7% | 89% | 98.1% | 108% | 87.9 | 82% | 71.4% | 101% | 86.9% | 96.1% | 74.4% | 93.8% | 92.9% | 75.3%
12 | C=C(C(=O)c1ccccc1)C(NC(C)(C)C)c1ccccc1 (stereo not given) | -26.1% (active) | 53.6% | 80.8 | 4.4% (active) | 5.45% (active) | -25.6% (active) | 0.104% (active) | -82.2% (active) | 9.1% (active) | -13.9% (active) | 52.3 | 2.42% (active) | -51.7% (active) | 9.63% (active) | -59.4% (active) | 6.9% (active) | 94.1% | 5.75% (active) | 4.36% (active) | -17.7% (active)
13 | CCN(CC)CCC(CNc1c(C)cnc2cc(Cl)ccc12)c1ccc(Cl)c(Cl)c1 (stereo not given) | 11.6% | 59.2% | 71.7 | 46.4% | 49.4% | -92.3% (active) | -48.5% (active) | 37.8% | -75.3% (active) | 107% | 73.5 | 59.1% | 44.5% | 94.4% | 54.8% | 62.1% | 24.6% | 30.3% | 25.2% | -19.1% (active)
14 | COc1ccc2c(c1)sc1nc(-c3ccccc3)c(-c3ccc(O)c(OC)c3)n12 | 21.5% | 77.6% | 80.4 | 41.7% | 82.3% | 55.5% | 66.2% | 61.5% | 73.6% | 49.8% | 88.4 | 96.3% | 99.8% | 120% | 101% | 77.5% | 76.6% | 78.1% | 71.2% | 17.2%
15 | COc1ccc(-c2nnc(-c3c(-c4ccccc4)nc4ncccn34)o2)cc1OC | 102% | 74.1% | 100 | 101% | 97.9% | 95.4% | 102% | 102% | 112% | 96.3% | 114 | 97.3% | 79% | 111% | 88.8% | 103% | 117% | 96.7% | 93.1% | 81.1%
